HepG2 tox: kills HepG2 cells in TGF-b inhibitor counter-screen; HepG2 CAGA-GFP viability, ATP luminescence, 18 h; Potency, µM (doses to about 46.1 µM), usual class: cytotoxic; 410,000 compounds, 0.76% hits; AID 588856
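CellTiter-Glo luminescence gave cytotoxicity after 18 hours at 37 degrees C. The cells were HepG2 CAGA-GFP in 1% FBS DMEM, stimulated with 500 pg/mL TGF-beta after compound addition. %Activity was normalised to no-cell wells (complete cell-killing) and DMSO (no toxicity), and curves were fitted and classified.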
Nrf2 block: blocks Nrf2 signaling. A549 ARE-Fluc reporter, luciferase luminescence, 18-24 h. Potency, µM (highest dose often 46 µM), most hits filed as inhibitors. 360,000 compounds, 2.1% hits. AID 504444; also: nearly all actives have a fitted effect of over 60% in size
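Cells were seeded and rested 2 h, then exposed to compounds for 18-24 h. CellTiter-Fluor was read first as a viability measure. BugLite was added 15 min before the final luminescent read of ARE-luciferase activity in A549 cells.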
TGFb inhibitor: blocks TGF-b signaling; HepG2 CAGA-GFP TGF-b/SMAD3 reporter, GFP fluorescence, 18 h; TGF-beta stimulated, 500 pg/mL final; Potency, µM (titrated, usually from 46.1 µM), hits mostly inhibitors; 410,000 compounds, 1.2% hits; AID 588855; also: nearly all actives have a fitted effect of over 65% in size
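Inhibition was scored as loss of TGF-beta-induced (500 pg/mL final, 18 hours, 37 degrees C) GFP in HEPG2 cells carrying a CAGA-GFP reporter, in DMEM with 1% FBS. Well GFP was summed per cell; Activity was normalised to unstimulated and stimulated DMSO wells, then concentration-response fitting.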
Nrf2 activator: activates Nrf2 signaling. AREc32 ARE-luciferase reporter (MCF7-derived line), luminescence, 24 h. Potency, µM (titrated, usually from 46.1 µM), usual class: activators. 410,000 compounds, 0.31% hits. AID 624171; also: nearly all actives have a fitted effect of over 65% in size
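For detection, Steady-Glo was added and plates sat 30 min at RT; before that, AREc32_Fluc cells grown overnight in OPTI-MEM/5% FBS had been treated with 23 nL compound for 24 hr at 37 deg C.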
A549 viability: counter-screen for Nrf2 inhibitors: cytotoxicity in A549 cells | A549 ARE-Fluc cells, CellTiter-Fluor viability, 18-24 h | Potency, µM (titrated, usually from 46 µM), hits mostly inhibitors | 390,000 compounds, 0.16% hits
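Cytotoxicity counterscreen: CellTiter-Fluor fluorescence was measured in A549 ARE_Fluc cells after 18-24 h of compound exposure in a concentration series. The subsequent BugLite luminescent read reports ARE-luciferase activity.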
Hits are given with their value; - = inactive; ? = inconclusive; . = no result shown; ! = not confirmed by another sample; [ ] = another dose, or the depositor's remark. Compounds with a hit are over-represented: about 3.6% of the library has one in this group of screens. Calls follow the shape of the dose curve; as a rule, active = well fitted curve in the direction sought with a large enough effect; inconclusive = small, poorly fitted or top-dose-only effect, or another doubt; inactive = no such curve, though single readings can be large; an effect the other way counts as inactive or inconclusive.

SMILES	HepG2 tox	Nrf2 block	TGFb inhibitor	Nrf2 activator	A549 viability
O=C(CSc1nc2c(oc3ccccc32)c(=O)[nH]1)Nc1cccc(Cl)c1	-	?	11.2µM	-	-
Cc1cc(Cl)ccc1NC(=O)CN1CCC(C(O)(c2ccccc2)c2ccccc2)CC1	-	?	-	-	?
Cc1cccc(NC(=O)C2CCCN2C(=O)Oc2ccccc2)c1C (configuration not stated)	-	.	?	-	-
N#CC(C#N)=C1C=CC=CN1/C(=C\c1ccco1)C(=O)c1ccc(-c2ccccc2)cc1	11.2µM	?	7.08µM	-[9.22 µM]	?
Cc1ccc2c(Cl)cc(Cl)c(OCC(=O)NC(C)(C)C)c2n1	-	?	?	-	-
Cc1ccc(CNc2ncnc3onc(C)c23)cc1	-	8.2µM	-	-	-
COc1cccc(-c2csc(N3CCN(C(=S)Nc4cccc(C)c4)CC3)n2)c1	-	-	-	-	-
O=C(Nc1cccc(C(=O)OCc2cc(=O)n3c4c(sc3n2)CCCC4)c1)c1cccc(Cl)c1	-	.	-	-	-
O=C(CSc1nnc(-c2ccc(Cl)cc2)c(-c2ccc(Cl)cc2)n1)NC1CCCC1	-	.	-	-	-
CCOc1ccccc1NC(=O)C1CCCN1S(=O)(=O)c1ccc2nc(-c3ccccc3)[nH]c2c1 (configuration not stated)	-	?	11.2µM	-	-
CCCS(=O)(=O)NC(=O)C1(C)CCN(C(=O)c2c(C)noc2C)C1 (configuration not stated)	-	.	-	-	.
CCOc1ccccc1C1CC(=O)NC(C)=C1C(=O)OC1CCCCCC1 (configuration not stated)	15.8µM	?	?	-	-
Cc1ccc(Cl)cc1NC(=O)Nc1cn(CC(C)C)c(=O)c2ccccc12	-	-[9.27 µM]	-	-	-
Cc1ccccc1C(=O)NNC(=S)Nc1cccc(C(F)(F)F)c1	10µM	11.6µM	?	-	?
CN(CCOc1ccccc1)C(=O)C1CCC(=O)N(CCCN2CCCC2=O)C1 (configuration not stated)	-	-	-	-	-
CCCCN1CC[C@H]2C=CC[C@@H](C(=O)Nc3ccc(OC)cc3)[C@H]2C1=O	-	-	-	-	-
O=C(NC1CCCCC1)c1ccc(CSc2nc3cccnc3n2Cc2ccccc2)cc1	-	-	-	-	-
COc1ccc(C(=O)/C=C2/C(=O)Nc3ccccc32)c(OC)c1	10µM	-	13µM	-	-
CCN(CC)c1nc2cc(OC)ccc2cc1C#N	-	-	-	-	-
O=C(c1ccc(CSc2nc3ccncc3n2Cc2cccc(F)c2)cc1)N1CCCCC1	-	23.1µM	?	-	-
CCc1ccc(OCC(=O)NC(NC(=S)Nc2ccccc2C)C(Cl)(Cl)Cl)cc1 (configuration not stated)	-	?	?	-	?
CCOCCCN1C(=O)c2[nH]nc(-c3ccccc3O)c2C1c1ccc(CC)cc1 (configuration not stated)	18µM	-	?	-	-
Cc1ccc(NC(=O)C[n+]2ccn(C3=C([O-])c4ccccc4C3=O)c2)cc1	-	-	-	-	-
COc1ccccc1N1CCN(CC(O)COc2ccc(C)cc2C(C)(C)C)CC1 (configuration not stated)	16µM	-	?	-	-
CS(=O)(=O)N1CCC(C(=O)NCc2ccccc2)CC1	-	?	-	-	-
SMILES	HepG2 tox	Nrf2 block	TGFb inhibitor	Nrf2 activator	A549 viability
CC(C)N(CCC(=O)c1ccc2ccccc2c1)Cc1ccccc1	-	?	11.2µM	?	?
CCc1ccc(C(=O)c2cncc(Br)c2)cc1	-	-	-	-	-
COc1ccccc1CNS(=O)(=O)c1ccc2[nH]c3c(c2c1)CCCCC3	-	?	11.2µM	-	?
CC(C)(C)OC(=O)COc1cc(OCC(=O)OC(C)(C)C)c2c(=O)cc(-c3ccccc3)oc2c1	-	23µM	?	-	16µM
CCOC(=O)C1=C(N)c2ccccc2CC1C1CCCC1 (configuration not stated)	-	-	12.6µM	-	-
CCN(CC)S(=O)(=O)c1cc(NC(=O)C2CCN(c3ncnc4sc(C)c(C)c34)CC2)ccc1Cl	-	11.6µM	?	-	?
Cc1cc(Cl)ccc1OCC(=O)Nc1ccncc1	-	23µM	?	-	-
C=C[C@H]1C(C(=O)OCC)=CC[C@@H](c2ccccc2)N1S(=O)(=O)c1ccc(C)cc1	-	.	-	-	.
COc1cc(OC)c2ccc(=O)oc2c1C(CCN1CCCC1)c1ccc2c(c1)OCO2 (configuration not stated)	-	-	-	-	18.4µM
Cc1ccc(CNc2ncnc3cc(Cl)ccc23)cc1	-	21µM	?	-	-
CCOC(=O)[C@@H](C)N(C(=O)OC(C)(C)C)S(=O)(=O)N(Cc1ccccc1)[C@H](C(=O)OC)C(C)C	-	-	10µM!	-	-
CCCc1c(C(=O)N/N=C/c2cccs2)nnn1-c1nonc1N	-	-	-	8.91µM	-
Cc1oc2ccc(O)c(CN3CCOCC3)c2c1C(=O)Nc1ccccc1	-	-	-	-	?
COc1ccc(CCC(=O)NCCc2csc(-c3ccc(F)cc3)n2)cc1	-	.	8.9µM	-	-
Cc1ccc(NS(=O)(=O)c2cccc(C(=O)NC3CCN(Cc4ccccc4)CC3)c2)c(C)c1	-	20.6µM	?	-	?
O=[N+]([O-])c1ccc(Oc2ccc(Oc3ccc(C(F)(F)F)cn3)cc2)nc1	-	16.4µM	?	-	-
COc1cccc(C(=O)NN/C(C)=C/C(=O)C(F)(F)C(F)(F)C(F)(F)F)c1	-	-	?	-	-
S=C(NCc1ccccc1)NC1CCSc2ccccc21 (configuration not stated)	-	?	13µM	-	?
Cc1ccc(N2CCN(C(=O)c3ccc4c(Cl)c5c(nc4c3)CCCC5)CC2)c(C)c1	-	-	?	-	-
C=C1[C@@H](O)[C@H](Cc2ccccc2)N(Cc2ccccc2Br)S1(=O)=O	10µM	?	?	-	-
N#Cc1ccc(C(=O)NCC(c2ccco2)N2CCCCC2)cc1 (configuration not stated)	-	.	-	-	-
Cc1cc(Cl)ccc1C(O)c1ncc(-c2cccc3ccccc23)[nH]1 (configuration not stated)	-	.	12.6µM	-	.
O=C(/C=C/c1cccc([N+](=O)[O-])c1)Nc1cccc(NC(=O)c2ccco2)c1	-	21µM	-	-	?
N#Cc1c(C(F)(F)F)cc(-c2cccs2)nc1SCc1cccnc1	-	13µM	-	-	?
S=c1[nH]nc(Cc2sc(-c3ccccc3)nc2-c2ccccc2)o1	-	.	?	-	-
COc1ccc(-c2nc3ncccc3n2O)cc1	14.1µM	-	-	-	-

Assay outcomes as filed in PubChem BioAssay.
